The source made the active and inactive calls.
Key:
Albumin (Bos taurus) = Albumin (Bos taurus) (UniProt P02769); assay: bovine serum albumin binders on microarray, profiling panel, artefact control for SMM control protein annotation, biochemical, small-molecule microarray, Alexa647 label, 635/667 nm fluorescence (AID 1118); conditions: BSA-A647 binding, fluorescence 635 nm, higher = more signal;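 further: score merges 667 nm emission intensity and signal-to-noise per printed compound spot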
[1] = small-molecule microarray binders of probe aXIP, primary screen, biochemical, NeuroSMM set, 635/667 nm fluorescence (AID 1119); conditions: higher = more signal, called active from +8 up or from −8 down;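 further: probe is the protein aXip251-270 applied at 1 µg/mL to compound-printed slides; binding of probe to printed compounds measured as 667 nm fluorescence plus signal to noise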
[2] = small-molecule binders of probe aNOTCH3, primary screen, biochemical, small-molecule microarray, 635/667 nm fluorescence (AID 1120); conditions: higher = more signal;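 further: probe is a biotin-tagged antibody raised against NOTCH3 rather than NOTCH3 protein; score merges spot fluorescence near 667 nm with spot signal to noise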
[3] = small-molecule binders of probe aNOTCH2, primary screen, biochemical, small-molecule microarray, 635/667 nm fluorescence (AID 1121); conditions: higher = more signal;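 further: score merges feature fluorescence read at 667 nm with its signal to noise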
[4] = target: Carbonic anhydrase 2 (Homo sapiens) (UniProt P00918); assay: CAII small-molecule binders, profiling panel, biochemical, small-molecule microarray, Alexa647-labelled CAII (AID 1122); conditions: CAII-A647 binding fluorescence, higher = more signal
[5] = COS7 lysate on small-molecule microarray, probe aHis, 635 nm (AID 1123); conditions: COS7 cell lysate, fluorescence, higher = more signal;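 further: z-score combines 667nm fluorescence intensity with signal-to-noise per printed compound spot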
[6] = compound binding in COS7 lysate, probe aLAP1, primary screen, cell lysate, small-molecule microarray (AID 1124); conditions: probe aLAP1, fluorescence, higher = more signal;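 further: lysate comes from COS7 cells expressing LAP1 and is applied at 0.3 µg/mL; score merges spot fluorescence near 667 nm with signal-to-noise over triplicate slides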
Sam68 (KHDRBS1) = assay: Sam68 small-molecule binders, primary screen, biochemical, small-molecule microarray, 635 nm fluorescence (AID 1125); conditions: small-molecule microarray binding, higher = more signal;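 further: score merges 667 nm channel intensity with signal to noise over triplicate slides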
[7] = system: Chordin-like protein 2 (CHRDL2); assay: CHRDL2 small-molecule binders, primary screen, biochemical, small-molecule microarray, 635 nm fluorescence (AID 1126); conditions: small-molecule microarray binding, fluorescence 635 nm; higher = more signal;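 further: printed compound slides probed with Chrdl2 protein at 4 µg/mL for 1 h at 4 C; score merges 667 nm emission intensity with signal to noise over three replicate slides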
[8] = target: Concanavalin-A (Canavalia ensiformis) (UniProt P02866); assay: ConA small-molecule binders, primary screen, artefact control for SMM control protein annotation, biochemical, small-molecule microarray, Alexa647 label, 635 nm (AID 1127); conditions: ConA-A647 binding fluorescence, higher = more signal;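 further: z combines 667 nm emission intensity with signal-to-noise across three replicate slides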
Concanavalin-A (Canavalia ensiformis), sequence (P02866 whole entry, looked up): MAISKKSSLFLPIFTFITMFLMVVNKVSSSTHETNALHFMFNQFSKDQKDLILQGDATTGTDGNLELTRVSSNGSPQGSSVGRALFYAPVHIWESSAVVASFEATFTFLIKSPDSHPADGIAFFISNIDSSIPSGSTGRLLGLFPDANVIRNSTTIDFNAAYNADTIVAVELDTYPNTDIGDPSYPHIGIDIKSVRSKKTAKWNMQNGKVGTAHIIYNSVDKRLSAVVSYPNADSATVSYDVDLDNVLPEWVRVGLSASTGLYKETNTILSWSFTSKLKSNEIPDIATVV

Albumin (Bos taurus), sequence (P02769 whole entry, looked up): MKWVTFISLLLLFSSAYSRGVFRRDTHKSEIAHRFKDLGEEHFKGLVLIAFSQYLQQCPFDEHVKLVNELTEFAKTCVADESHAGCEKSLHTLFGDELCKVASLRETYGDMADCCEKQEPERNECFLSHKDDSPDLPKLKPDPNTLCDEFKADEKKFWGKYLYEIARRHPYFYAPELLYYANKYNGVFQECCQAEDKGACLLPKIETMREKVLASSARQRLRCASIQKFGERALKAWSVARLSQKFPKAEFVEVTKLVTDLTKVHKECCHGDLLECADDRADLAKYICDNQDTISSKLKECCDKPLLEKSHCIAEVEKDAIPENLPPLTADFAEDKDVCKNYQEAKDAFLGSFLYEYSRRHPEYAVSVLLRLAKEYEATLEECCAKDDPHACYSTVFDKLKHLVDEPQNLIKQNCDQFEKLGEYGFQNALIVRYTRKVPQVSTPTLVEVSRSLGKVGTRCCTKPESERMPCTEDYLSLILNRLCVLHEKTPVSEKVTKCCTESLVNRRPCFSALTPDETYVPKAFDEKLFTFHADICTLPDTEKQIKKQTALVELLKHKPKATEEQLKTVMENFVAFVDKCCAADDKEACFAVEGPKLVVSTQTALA

Row | SMILES | composite z-score (Albumin (Bos taurus)) | composite Z-score [1] | composite z-score [2] | composite z-score [3] | composite z-score [4] | composite z-score [5] | composite z-score [6] | composite z-score (Sam68 (KHDRBS1)) | composite z-score [7] | composite z-score [8]
1 | O=C(C1N=C(c2ccc(OCCCO)cc2)N(c2ccccc2)O1)N1CCOCC1 (stereo not given) | 0.709 | 0.0285 (inactive) | 0.237 | -0.0843 | 0.557 | 1.54 | 0.255 | 1.32 | -0.114 | 0.488
2 | O=C1OCCC/C=C\[C@H]2OC34C=CCN(Cc5ccccc5)C(=O)[C@H]3N(CCCCCCO)C(=O)[C@@H]4C12 (stereo not given in full) | -0.449 | 0.986 (inactive) | -0.262 | -0.141 | 0.893 | -0.19 | 0.468 | 0.139 | -1.24 | -1.3
3 | CC1CC/C=C\[C@H]2OC34C=CCN(Cn5nnc6ccccc65)C(=O)[C@H]3N(C(CO)C(C)C)C(=O)[C@@H]4C2C(=O)O1 (stereo not given in full) | 0.568 | -0.0775 (inactive) | -0.0647 | -0.14 | 0.662 | 2.23 | 0.549 | 0.272 | -0.89 | -0.43
4 | COCCn1c(C(=O)N2CCCC2)cc2c1C[C@H]1CN(C(=O)c3ccccc3)[C@@](Cc3ccc(F)cc3)(C(=O)OC)[C@@H]21 | 1.02 | 2 (inactive) | 0.309 | 0.11 | 0.827 | 2.96 | 0.406 | 1.32 | -0.364 | 1
5 | COC(=O)c1c(CC[C@@H](CO)NC(=O)N[C@H](Cn2cc(Cc3ccccc3)nn2)C(C)C)oc(C(C)=O)c1C(=O)OC | 0.0007 | 0.255 (inactive) | -0.0159 | -0.202 | 0.43 | 0.889 | 0.0096 | 0.709 | 0.0618 | 0.321
6 | [N-]=[N+]=NCc1ccccc1C[C@]1(C(=O)N2CCOCC2)N=C(c2ccc(OCCCO)cc2)O[C@H]1c1ccccc1N=[N+]=[N-] | 0.889 | -0.235 (inactive) | 0.311 | -0.0301 | 0.53 | 2.53 | 0.798 | 1.34 | 0.519 | 1.04
7 | CN(C)C(=O)[C@]1(Cc2ccccc2N=[N+]=[N-])N=C(c2ccc(OCCCO)cc2)O[C@@H]1c1ccccc1 | 0.724 | -0.316 (inactive) | 0.0522 | -0.0013 | 0.623 | 2.22 | 0.644 | 1.31 | 0.0709 | 1.13
8 | O=C1O[C@@H](c2ccccc2)[C@@H](c2ccccc2)N2[C@@H](c3ccccc3OCCO)[C@]3(C(=O)Nc4ccc(C#CC5=CCCCC5)cc43)[C@@H](C(=O)Nc3nc4ccccc4s3)[C@H]12 | 0.778 | 0.243 (inactive) | 0.0715 | -0.0583 | 0.272 | 1.39 | 0.399 | 1.3 | 0.309 | 1.06
9 | CCOC(=O)C[C@H]1[C@H](OC(=O)c2cc3ccccc3oc2=O)[C@@H](NC(=O)C2CCCCC2)c2cc(OCCCO)ccc2N1C(=O)c1ccccc1 | 0.266 | -0.275 (inactive) | 0.281 | -0.0482 | 0.274 | 0.112 | -0.0802 | 1.04 | 0.438 | 0.282
10 | O=C1OCCC=C[C@H]2OC34C=CCN(CCN5CCOCC5)C(=O)[C@H]3N(CCCCCCO)C(=O)[C@@H]4C12 (stereo not given in full) | -0.274 | 1 (inactive) | -0.274 | -0.167 | 0.844 | 0.1 | 0.133 | -0.614 | -0.592 | 0.0309
11 | COc1ccc(C(O)C2C=CC3C(=O)N(c4ccccc4)C(=O)C3N2Nc2ccccc2F)cc1OCc1ccccc1 (stereo not given) | 1.01 | 1.22 (inactive) | 0.837 | 0.114 | 0.51 | 2.04 | -0.0892 | 1.31 | -0.175 | 1.13
12 | CC(C)(C)OC(=O)CC[C@@]1(C(=O)NCCN2CCOCC2)N=C(c2ccc(OCCCO)cc2)O[C@@H]1c1ccccc1N=[N+]=[N-] | 0.641 | 0.393 (inactive) | 0.375 | 0.103 | 0.742 | 1.81 | 0.0412 | 1.33 | 0.178 | 0.289
13 | C=C(C)C1C(=C)CN([C@H](CO)c2ccccc2)C1=O (stereo not given in full) | 0.16 | 1.66 (inactive) | -0.0967 | -0.133 | -0.0056 | -0.583 | -0.133 | -0.245 | 0.117 | -0.844
14 | COC(=O)[C@@]1(Cc2ccc(F)cc2)[C@H]2c3cc(C(=O)N4CCCC4)n(Cc4cc(C)n(C)n4)c3C[C@H]2CN1C(=O)c1ccccc1 | 1.09 | 2.46 (inactive) | 0.318 | 0.385 | 0.664 | 3.58 | 1.14 | 1.32 | -0.642 | 1.14
15 | CC(=O)n1cc(C(O)C2C=CC3C(=O)N(C)C(=O)C3N2Nc2ccccc2)c2ccccc21 (stereo not given) | 0.712 | -0.803 (inactive) | 0.235 | 0.027 | 0.562 | 1.84 | -0.0989 | 1.11 | 1.25 | 0.897
16 | COC(=O)[C@@]1(Cc2ccc(F)cc2)[C@@H]2[C@@H](CC(=O)[C@H]2CC(=O)C(=O)N(C)C)CN1C(=O)c1ccccc1 | 0.998 | 0.742 (inactive) | 0.245 | -0.041 | 0.73 | 2.84 | -0.171 | 1.34 | -0.633 | 1.1
17 | CCc1oc(CC[C@@H](CO)NC(=O)NCCn2cc(C3(O)CCCCC3)nn2)c(C(=O)OC)c1C(=O)OC | -0.272 | -0.0435 (inactive) | 0.232 | -0.0813 | -0.0227 | 0.376 | 0.731 | 1.18 | 0.915 | 1.11
18 | CCCCc1cn(C[C@H](Cc2ccccc2)NC(=O)N[C@H](CO)CCc2oc(C(C)=O)c(C(=O)OC)c2C(=O)OC)nn1 | 0.25 | 0.119 (inactive) | 0.328 | -0.12 | 0.151 | 0.607 | 0.0969 | 1.25 | 0.756 | 0.859
19 | CCN(CC)c1ccc(N2CC=CC34O[C@@H]5/C=C\CCC(C)OC(=O)C5[C@H]3C(=O)N(C(CO)C(C)C)[C@@H]4C2=O)cc1 (stereo not given in full) | -0.451 | 0.211 (inactive) | -0.222 | -0.175 | 0.894 | 0.595 | -0.387 | 0.213 | -0.263 | -1.77
20 | C=CCNC(=O)[C@H]1[C@@H]2C(=O)O[C@@H](c3ccccc3)[C@@H](c3ccccc3)N2[C@@H](c2ccccc2OCCO)[C@]12C(=O)Nc1ccc(C#CC3=CCCCC3)cc12 | 0.039 | 1.86 (inactive) | 0.0942 | -0.148 | 0.0836 | 1.19 | 1.37 | 1.29 | 0.495 | 1.02
21 | COCC(=C=CC[C@H](O)c1ccccc1OCCO)C[C@H](O)c1cc(Cl)cc(Cl)c1O | 0.384 | 2.26 (inactive) | -0.0077 | -0.115 | 0.351 | 0.834 | 0.478 | 1.24 | -0.383 | 0.689
